Measured values published in PubChem BioAssay (NCI).
This is part of a sample that, as a whole, favours compounds with a hit. Of some 79,000 tested, about 15% had one in any assay. No stated cut-off is given here; in the data, active means growth inhibition above about 70%; inactive means the rest.

What was measured:
[1] = NCI Yeast Anticancer Drug Screen. Data for the rad50 strain (AID 155);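 further: 0% = growth of vehicle-only cultures of the same strain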; settings: S. cerevisiae rad50 strain growth inhibition; at 50.0 µM; hits give high values
Method in brief: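 Growth of the mutant yeast was measured after compound exposure and referenced to vehicle-treated cultures.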

[2] = NCI Yeast Anticancer Drug Screen. Data for the mec2-1 strain (AID 157); settings: S. cerevisiae mec2-1 strain, at 50.0 µM, hits give high values
Method in brief: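 Compounds were applied to mec2-1 yeast cells. Their growth was then compared with that of vehicle-treated cultures to give growth inhibition.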

[3] = NCI Yeast Anticancer Drug Screen. Data for the sgs1 mgt1 strain (AID 161);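 further: 0% = growth of cultures given vehicle only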; settings: S. cerevisiae sgs1 mgt1 strain, at 50.0 µM, hits give high values
Method in brief: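 Growth of a repair-deficient yeast mutant was monitored after compound treatment and expressed as inhibition relative to vehicle-treated cultures.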

[4] = NCI Yeast Anticancer Drug Screen. Data for the cln2 rad14 strain (AID 165);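 further: 0% = growth equal to vehicle treated cultures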; settings: S. cerevisiae cln2 rad14 strain, at 50.0 µM, hits give high values
Method in brief: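 Strain: cln2 rad14 yeast, altered in cell cycle control and DNA damage repair. Read-out: growth inhibition vs vehicle.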

[5] = NCI Yeast Anticancer Drug Screen. Data for the bub3 strain (AID 167); settings: S. cerevisiae bub3 mutant strain, at 50.0 µM, hits give high values
Method in brief: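 Whole-cell yeast assay. The mutant strain was incubated with compounds, and growth inhibition was determined by comparison with vehicle-treated cells.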

[6] = NCI Yeast Anticancer Drug Screen. Data for the mlh1 rad18 strain (AID 175); settings: S. cerevisiae mlh1 rad18 strain growth inhibition; at 50.0 µM; hits give high values
Method in brief: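 A repair-deficient yeast strain is exposed to test compound, and growth is scored relative to vehicle-treated controls.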

Measured: growth inhibition

Cc1ccccc1CCOC(=O)c1cc([N+](=O)[O-])cc([N+](=O)[O-])c1
inactive: [1] -19% | [2] 2.2% | [3] -10.9% | [4] 4.1% | [5] 5.45% | [6] -16.4%

COC(=O)c1cc(Cl)c(C(=O)OC)cc1Cl
inactive: [1] 4.1% | [2] 3% | [3] 3.85% | [4] 0.6% | [5] 7.4% | [6] 8.6%

COc1ccc(N/N=C2\CCOc3ccc(C)cc3C2=O)cc1
inactive: [1] 53.6% | [2] 27.8% | [3] 42.5% | [4] 14.6% | [5] 52% | [6] 46.7%

O=C(O)c1ccc(C(=O)Nc2cccc3ccccc23)c(C(=O)O)c1
inactive: [1] -6.9% | [2] 8.4% | [3] -11.9% | [4] 6.35% | [5] 3.55% | [6] -10.2%

COc1ccc(N2C(=O)OC3(CCN(Cc4ccccc4)CC3)C2=O)cc1
inactive: [1] -1.55% | [2] 13.2% | [3] 7.7% | [4] 8.25% | [5] 8% | [6] 16.4%

CCN(CC)c1nc2c(c(=O)n(C)c(=O)n2C)n1CCCNCC(O)c1ccc(O)c(O)c1 (stereo not given)
inactive: [1] -15.7% | [2] -16.4% | [3] -30.9% | [4] -47.1% | [5] -1.85% | [6] -31.5%

Oc1ccc(N=Nc2ccccc2)c(O)c1
inactive: [1] 54% | [2] 29.1% | [3] 43.5% | [4] -18.9% | [5] 46% | [6] 64%

Nc1cccc2cccc(N)c12
inactive: [1] 51.9% | [2] 2.1% | [3] 41.5% | [4] 15.3% | [5] 9.65% | [6] 45%

Cc1nc(N)nc(-c2ccccc2)c1N=Nc1ccccc1Br
inactive: [1] 5.55% | [2] 0.15% | [3] 4.4% | [4] -6.95% | [5] -0.85% | [6] 11.8%

C=C(CC(=O)NN)C(=O)NN
inactive: [1] -4.75% | [2] 12.3% | [3] -24.2% | [4] -3.1% | [5] -22.5% | [6] 1.25%

Cc1c([O-])[n+]2cccc3ccn(c1=O)c32
inactive: [1] -28.7% | [2] -13.6% | [3] -16.7% | [4] -11.1% | [5] -2.4% | [6] 12.1%

Cc1cnc(Sc2ncccc2[N+](=O)[O-])nc1
inactive: [1] 33% | [2] 5.75% | [3] 22.8% | [4] 25.6% | [5] -3.1% | [6] 6.7%

O=C(NCCN1CCNCC1)c1ccc(Cl)cc1
inactive: [1] 26.9% | [2] 40% | [3] 30.8% | [4] 63% | [5] 33.6% | [6] 40.2%

CN(CCNC(=O)NC1CCCCC1)c1ccccc1
inactive: [1] 3.45% | [2] 0.75% | [3] 15.9% | [4] 2.85% | [5] 8.45% | [6] 35.4%

CN(C)c1ccc(/C=c2\[nH]c(=O)/c(=C\c3ccc(N(C)C)cc3)[nH]c2=O)cc1
inactive: [1] 4.3% | [2] 4.6% | [3] 12.2% | [4] 14.6% | [5] -8.55% | [6] 16.2%

CO[C@H]1CC2CC1C1C3=C(NC21)C1(O)C[C@H]2CN(CC3)C1C[C@@H]2C(C)CO (stereo not given in full)
inactive: [1] -3.6% | [2] 9.9% | [3] 2.75% | [4] -0.15% | [5] 1.45% | [6] -23.6%

CSc1nc2c(cnn2C)c(=O)[nH]1
inactive: [1] 14.7% | [2] -1.95% | [3] 3.3% | [4] -4.55% | [5] 10.5% | [6] 24.6%

Cc1ccccc1N(CC1CO1)CC1CO1 (stereo not given)
inactive: [1] 10.2% | [2] -18.1% | [3] -20.8% | [4] -19% | [5] -0.8% | [6] -3.25%

O=c1[nH]nc(Cc2ccc(Cl)cc2)n1CCO
inactive: [1] 8.2% | [2] 5.95% | [3] 19.6% | [4] 3.75% | [5] 5.85% | [6] -21.1%

O=c1nc2oc(-c3ccccc3)cn2c(=O)n1-c1ncc(-c2ccccc2)o1
inactive: [1] 1.35% | [2] -6.9% | [3] 1.4% | [4] 22.4% | [5] 8.1% | [6] 6.05%

Nc1nc(-c2ccc(S(=O)(=O)O)cc2)cc(=O)[nH]1
inactive: [1] -9.6% | [2] -4.5% | [3] -10.7% | [4] 17.2% | [5] -27.4% | [6] 16.5%

O=C1NC(N2CCCC(CO)C2)=N/C1=C\c1ccccc1 (stereo not given)
inactive: [1] -15.6% | [2] -2.85% | [3] 10% | [4] 7.6% | [5] 7.15% | [6] -33.7%

Nc1c(C(=O)Nc2ccc(S(N)(=O)=O)cc2)[n+]([O-])c2ccccc2[n+]1[O-]
inactive: [1] -7.9% | [2] -9.8% | [3] 0.5% | [4] 1% | [5] -9.95% | [6] -6.45%

CC(Cl)(CO)CCl (stereo not given)
inactive: [1] 5.45% | [2] 9.5% | [3] -2.65% | [4] 4.05% | [5] -6.4% | [6] 2.05%

Nc1nc(-c2ccccc2)cc(-c2cc(Cl)ccc2O)n1
inactive: [1] 13.9% | [2] -0.55% | [3] -3.1% | [4] 20.5% | [5] 6.4% | [6] 6.55%

COCCCC(NC(=O)C(CC(C)C)NC(=O)OCc1ccc(OC)cc1)C(N)=O (stereo not given)
inactive: [1] -12.9% | [2] -21.4% | [3] -22.9% | [4] 4.2% | [5] -12.1% | [6] 4.2%

COc1ccccc1NC(=O)CC(=O)n1nc(C)c(N=Nc2ccccc2C(=O)O)c1C
inactive: [1] -12.6% | [2] -25.3% | [3] -17.6% | [4] -14.9% | [5] -15.8% | [6] -9.5%

Cc1ccc(-n2cc(-c3ccc(Cl)cc3)c3c2N=CN2NC(c4ccco4)=NC32)cc1 (stereo not given)
inactive: [1] 5.1% | [2] 14.8% | [3] -13.6% | [4] -12.4% | [5] 11% | [6] -15.3%

O=C(Nc1ccccc1)c1cc2ccccc2oc1=O
inactive: [1] 6.95% | [2] -2.65% | [3] -4.5% | [4] 4.75% | [5] -13.2% | [6] 9.55%

COc1cc(CC(NC(=O)c2ccccc2)C(C)=O)cc(OC)c1OC (stereo not given)
inactive: [1] -9.7% | [2] 9.35% | [3] -5.4% | [4] -26.2% | [5] 27.8% | [6] -4.1%

COc1ccc(C)cc1S(=O)(=O)c1ccc(C)cc1[N+](=O)[O-]
inactive: [1] 6.6% | [2] -2.85% | [3] 2.15% | [4] 34.5% | [5] 23.3% | [6] -15.4%

Nc1ccc(-c2ccc(N=C(/C=N/O)NO)cc2)cc1
inactive: [1] -7.05% | [2] -4.25% | [3] 2.4% | [4] -46% | [5] 12.2% | [6] -2.15%

O=C(c1ccc(Cl)cc1)N(C(=S)N1CCN(c2ccccn2)CC1)C1CCCCC1
inactive: [1] 4.5% | [2] 13.7% | [3] 15.3% | [4] 6.85% | [5] -16.6% | [6] 19.4%

O=NNc1ccc(S(=O)(=O)c2ccccc2)cn1
inactive: [1] 49.1% | [2] 13.9% | [3] -27.9% | [4] 12.1% | [5] -26.6% | [6] 5.2%

Nc1nc(SCCc2ccccc2)nc2nc3c(c(-c4ccccc4)c12)CCCC3
inactive: [1] -23.3% | [2] -10.6% | [3] -3.2% | [4] 2.35% | [5] 0.05% | [6] 5.1%

Cc1ccc2c(c1)OC(=O)CC2
inactive: [1] 10.3% | [2] -9.65% | [3] -3.25% | [4] -18.8% | [5] -4.1% | [6] -4.3%

Cc1ccc(NC(=O)C(=O)CC(=O)c2c(C)n([O-])c3ccccc3[n+]2=O)cc1
inactive: [1] 5.65% | [2] 6.95% | [3] -6.5% | [4] 16.4% | [5] -1.55% | [6] 17.4%

O=C(Cc1nc2ccccc2nc1CC(=O)c1cccnc1)c1cccnc1
inactive: [1] 6.45% | [2] 18.4% | [3] 16.1% | [4] 23.1% | [5] -3.55% | [6] 25.9%

CCOC(=O)c1c(Br)c2c3ccccc3c3ccccc3n2c1C
inactive: [1] 1.7% | [2] -4.9% | [3] -3.75% | [4] -11.8% | [5] 1.8% | [6] 7.25%

Cc1cc(C)c(NC(=O)Nc2cccc(Cl)c2)c(C)c1
inactive: [1] -0.85% | [2] 17.3% | [3] 1.7% | [4] -4% | [5] 3.35% | [6] -17.1%
